Molecules are shown by their SMILES. The source made the active and inactive calls. Calls follow the shape of the dose curve; as a rule, active = well fitted curve in the direction sought with a large enough effect in the repeat runs; inconclusive = weak or mixed curves; inactive = flat fitted curve, though single readings scatter.
% is scaled to controls: 0 for no effect and ±100 for the full control effect.

The experiment in a line: qHTS assay to test for compound auto fluorescence at 590 nm (red) in HepG2 cells (AID 720674). As to conditions: HepG2 autofluorescence, red 540/590 nm, 1 h; series mostly up to 91.3 µM. The text has this:
U.S. Tox21 Program National Center for Advancing Translational Sciences [NCATS] NIH Chemical Genomics Center [NCGC] U.S. Environmental Protection Agency [EPA] National Institutes of Environmental Health Sciences [NIEHS] National Toxicology Program [NTP] U.S. Food and Drug Administration [FDA] Tox21 Assay Overview: Compound auto fluorescence often interferes with screening of the compound library against various biological targets and signaling pathways. Some of these compounds may have fluorophoric properties. Such properties may interfere with the assay outputs resulting in false positives and/or negatives. To decrease such complications and ensure the compound activities are relevant in terms of biological response, the Tox21 10K compound library was screened for auto fluorescence. From the fluorophores used as reporter signals in our screening assays, the auto fluorescence equivalencies of compounds against three fluorophores have been evaluated: Triamterene, Fluorescein and Rose Bengal sodium for blue, green and red fluorescence, respectively. The fluorescence intensities were measured using Excitation/Emission wavelengths at 405/460nm, 485/535nm and 540/590nm for blue, green and red labels, respectively. This assay includes the red fluorescence data.
Tox21 Assay Protocol Summary: 2,000 HepG2 cells in 5 uL of culture medium (MEM containing 10% FBS) per well were dispensed into black wall/clear bottom 1536-well plates using a Multidrop Combi Dispenser (ThermoFisher Scientific, Waltham, MA). The assay plates were incubated overnight at 37 C to allow cell attachment to the well bottom, followed by the transfer of 23 nL compound or DMSO vehicle by a pintool work station (Kalypsys , San Diego, CA). After the assay plates were incubated for 1 hr at 37 C and 5% CO2, fluorescence intensities in the assay plates were measured by an Envision (PerkinElmer, Shelton, CT) plate reader using three labels for measuring blue, green and red fluorescence at […] 460, 535 and 590 nm respectively.
(In general: qHTS replaces the single test concentration by a dilution series.)
In the case of `N#CCc1ccc(Cl)cc1Cl`, the compound was classed as inactive. The same measure, in the same setting: then `OC[C@H]1O[C@@H](n2cnc3c(=S)nc[nH]c32)[C@H](O)[C@@H]1O`, with “inactive”; and `NNC(=O)CP(=O)(c1ccccc1)c1ccccc1`, with “inactive”. As for `Nc1cccc2c1CN(C1CCC(=O)NC1=O)C2=O` (stereo not given), the outcome was inactive.

As to `O=C(CCCN1CC=C(n2c(=O)[nH]c3ccccc32)CC1)c1ccc(F)cc1`, the compound was classed as inactive.

Take `CC(=O)OCCN(CCOC(C)=O)c1ccc(N=Nc2ccc([N+](=O)[O-])cc2C#N)cc1`: the call was inactive. As to `Cc1cc(C)cc(N)c1`, the result was inactive. Still for that read-out and setting: then `CCOC(=O)/C=C/C(=O)OCC`, with “inactive”. Turning to `CC1(C)O[C@@H]2C[C@H]3[C@@H]4C[C@H](F)C5=CC(=O)C=C[C@]5(C)[C@H]4[C@@H](O)C[C@]3(C)[C@]2(C(=O)CO)O1`, the fluorescence, relative to Rose Bengal was 0.174% [at 18.6 µM] (inactive). On to `Cc1ccco1`, for which the outcome was inactive. Still for that read-out and setting: in the case of `c1ccc(C[n+]2cccc3ccccc32)cc1` it was “inactive”.

Consider `FC(F)(F)c1ccccc1Cl`, for which the compound was called inactive. `CCOC(=O)OC(C)OC(=O)[C@@H]1N2C(=O)[C@@H](NC(=O)[C@H](N)c3ccccc3)[C@H]2SC1(C)C` (stereo not given in full): the fluorescence, relative to Rose Bengal was -0.696% [at 18.6 µM] (inactive). Regarding `C[C@@]12CCC[C@H]1[C@@H]1CC[C@H]3C[C@@H](O)CC[C@]3(C)[C@H]1CC2`, the compound was classed as inactive. The same measure, in the same setting: in the case of `CCCCCCCCC(CCCCCC)C(=O)O` (stereo not given) it was “inactive”. As to `C[C@@H](CN(C)C)CN1c2ccccc2Sc2ccccc21`, the fluorescence, relative to Rose Bengal was 0.322% [at 18.6 µM] (inactive). As to `O[C@@H]1CO[C@H]2[C@@H]1OC[C@@H]2O`, the compound was classed as inactive. Still for that read-out and setting: in the case of `CC(C)=CC(=O)C=C(C)C` it was “inactive”. For `CCCCN1CCCC1C(=O)Nc1c(C)cc(C)cc1C` (stereo not given), the compound was called inactive. Regarding `O=c1cc(-c2ccccc2)oc2ccc3ccccc3c12`, the result was inactive. Regarding `CCOC(=O)C1=C(C)NC(C)=C(C(=O)OC)C1c1cccc(Cl)c1Cl` (stereo not given), the compound was classed as inactive. `C=C1C[C@@]23CC[C@H]4[C@@](C)(CCC[C@@]4(C)C(=O)O[C@@H]4O[C@H](CO)[C@@H](O)[C@H](O)[C@H]4O)[C@@H]2CC[C@]1(O[C@@H]1O[C@H](CO)[C@@H](O)[C@H](O[C@@H]2O[C@H](CO)[C@@H](O)[C@H](O)[C@H]2O)[C@H]1O[C@@H]1O[C@H](CO)[C@@H](O)[C@H](O)[C@H]1O)C3`: the result was inactive. Still for that read-out and setting: in the case of `CN1C(=O)c2ccccc2C1=O` it was “inactive”; in that of `CC1(C)S[C@@H]2[C@H](NC(=O)C(c3ccccc3)S(=O)(=O)O)C(=O)N2[C@H]1C(=O)O` (stereo not given in full), “inactive”. On to `O=C1c2ccccc2C(=O)C1c1nc2ccccc2c(Br)c1O`, for which the call was inactive. On to `O=C1NC(=O)c2cc([N+](=O)[O-])ccc21`, for which the compound was called inactive. On to `COc1cc(Nc2c(C#N)cnc3cc(OCCCN4CCN(C)CC4)c(OC)cc23)c(Cl)cc1Cl`, for which the outcome was inactive. On to `C/C=C\C/C=C/CCCCCCCCOC(C)=O`, for which the call was inactive. In the case of `CC(=O)Oc1ccc([N+](=O)[O-])cc1CCl`, the compound was called inactive.

Take `C=CC(C)(CCC=C(C)C)OC(=O)CC(C)C` (stereo not given): the call was inactive. On to `CC1(C)[C@H](C(=O)O)N2C(=O)C[C@H]2S1(=O)=O`, for which the call was inactive. Regarding `Cc1cc(O)ccc1O`, the call was inactive. `CCCCCCCCN`: the compound was called inactive. Regarding `C(=C\c1ccccc1)/c1ccccc1`, the call was inactive. In the case of `O=C(O)CCc1nc(-c2ccccc2)c(-c2ccccc2)o1`, the call was inactive. Take `C=CC(=O)[O-].C=CC(=O)[O-].[Zn+2]`: the compound was called inactive.

Regarding `CC(=O)[C@H]1[C@H](C#N)C[C@H]2[C@@H]3CC=C4C[C@@H](O)CC[C@]4(C)[C@H]3CC[C@@]21C`, the compound was called inactive. As to `CC(=O)c1ccc([N+](=O)[O-])cc1`, the call was inactive. As for `CC(O)c1ccccc1` (stereo not given), the compound was called inactive. On the same count and under the same terms, in the case of `Cc1c(C)c2c(c(C)c1OC(=O)CCC(=O)OCCO)CC[C@@](C)(CCC[C@H](C)CCC[C@H](C)CCCC(C)C)O2` it was “inactive”.

(Values after PubChem BioAssay (Tox21).)
